In the library only some 21% were active in any assay of this set; here they are far more common.
DRD3 agonist: qHTS of D3 Dopamine Receptor Agonist: qHTS; D3R DiscoveRx beta-arrestin cells, luminescence, 90 min; max activation, %; 410,000 tested, 0.58% active; in the data active = max activation above about 30%; note: 0% is about no effect
Target sequence (P35462 whole entry, looked up): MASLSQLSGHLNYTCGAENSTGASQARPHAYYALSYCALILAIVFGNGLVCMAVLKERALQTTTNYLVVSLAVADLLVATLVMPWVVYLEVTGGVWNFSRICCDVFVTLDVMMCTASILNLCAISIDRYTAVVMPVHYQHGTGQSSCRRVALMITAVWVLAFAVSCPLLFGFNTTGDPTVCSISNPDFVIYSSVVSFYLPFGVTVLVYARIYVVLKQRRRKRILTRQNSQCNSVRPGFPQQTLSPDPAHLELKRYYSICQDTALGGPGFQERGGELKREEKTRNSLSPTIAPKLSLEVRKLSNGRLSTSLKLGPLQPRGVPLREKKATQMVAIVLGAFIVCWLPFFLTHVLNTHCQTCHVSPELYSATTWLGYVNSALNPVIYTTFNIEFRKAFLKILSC
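Agonist-mode cell screen: cells plated at 1500/well and incubated overnight at 37 °C, then exposed to library compounds for 90 min at 37 °C. Detection reagent was added for 30–60 min at room temperature, and luminescence was read.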
TDP1 cell CPT: qHTS for Inhibitors of human tyrosyl-DNA phosphodiesterase 1 (TDP1): qHTS in cells in presence of CPT. Potency, µM (titrated, usually from 46.2 µM), for the others: at the highest dose activity change, negative = growth inhibition, hits mostly inhibitors. AID 686979, 2013. 420,000 tested, 12% active. chicken DT40 Tdp1-/-;hTDP1 cells + 20 nM CPT, ATP luminescence, 48 h; note: potency is the fitted concentration of half-maximal effect; % is set by controls: 0 for no effect and ±100 for the full control effect; nearly all actives have a fitted effect of over 55% in size
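Chicken DT40 Tdp1-/- cells stably complemented with human TDP1 were seeded at 400 cells/well in medium containing 20 nM camptothecin, exposed to pin-transferred compounds, and grown at 37 °C for at least 48 hr. Viability was read as ATP luminescence.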
IL1B secr inh: qHTS for Inhibitors of Inflammasome Signaling: IL-1-beta AlphaLISA Primary Screen; THP-1 LPS/ATP IL-1B secretion, AlphaLISA, 16 h; hits give low values; activity change, % at 57.5 µM; 360,000 tested, 4.7% active; in the data active = activity change below about -50%; inconclusive = mostly about -30% to -49%; note: % is set by controls: 0 for no effect and ±100 for the full control effect
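Secreted IL-1B measured by AlphaLISA bead assay after 16 h compound exposure of THP-1 cells; compounds (final up to 57.5 uM) added 1 h before LPS (250 ng/mL) and ATP (1.25 mM) stimulation; lower signal means less secretion.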
D3 antag: qHTS of D3 Dopamine Receptor Antagonist: qHTS | D3R cells, DiscoveRx beta-arrestin luminescence, antagonist mode; hits give low values | max response, negative = inhibition, % | 360,000 tested, 2.5% active | AID 652054, 2013; in the data active = max response below about -50%; inconclusive = no clear call, values can overlap the other calls; note: % is set by controls: 0 for no effect and ±100 for the full control effect
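Cells plated overnight at 1500 cells/well, then exposed to library compounds with dopamine controls for 90 minutes at 37 degrees C. DiscoveRx reagent added for 30–60 minutes at room temperature; luminescence read, quantitative HTS format.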
TDP1 cell noCPT: qHTS for Inhibitors of human tyrosyl-DNA phosphodiesterase 1 (TDP1): qHTS in cells in absence of CPT. DT40 Tdp1-/- hTDP1 cells, no CPT, ATP luminescence, 48 h. Potency, µM (series often up to 46.2 µM), inactives show top-dose activity change, negative = growth inhibition, most hits filed as inhibitors. 420,000 tested, 15% active; note: potency is the fitted concentration of half-maximal effect; % is set by controls: 0 for no effect and ±100 for the full control effect; nearly all actives have a fitted effect of over 55% in size
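A cellular qHTS used chicken DT40 cells lacking endogenous Tdp1 but carrying stably transfected human TDP1. Compounds were applied without camptothecin, and cell growth kinetics were judged by ATP-dependent luminescence after ≥48 hr.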
ClpP mod: qHTS Assay for Activators of ClpP; ATP-dependent Clp protease proteolytic subunit (Bacillus subtilis (strain 168)), P80244; purified B. subtilis ClpP, FRET peptide cleavage, 20 min; Potency, µM (titrated, usually from 57.5 µM), for inactives: at the highest dose activity change, negative = active; 340,000 tested, 1.9% active; active = well fitted falling curve with a large enough effect; inconclusive = small, poorly fitted or top-dose-only effect; inactive = no such curve, though single readings can be large or run the other way; note: potency is the fitted concentration of half-maximal effect; the source files actives as falling curves though it sought activators and does not explain the sign; nearly all actives have a fitted effect of over 65% in size
Target sequence (P80244 whole entry, looked up): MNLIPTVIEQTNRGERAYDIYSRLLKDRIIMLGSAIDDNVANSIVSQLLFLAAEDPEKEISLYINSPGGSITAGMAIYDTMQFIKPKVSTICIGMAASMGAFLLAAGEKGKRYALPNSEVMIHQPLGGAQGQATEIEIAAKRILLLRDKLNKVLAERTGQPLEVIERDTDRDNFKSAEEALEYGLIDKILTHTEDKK
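Purified B. subtilis ClpP, 10 microg/mL final in Tris/HCl pH8 with KCl, BSA, glycerol and Tween-20, cleaved an Abz/nitrotyrosine-quenched decapeptide. Fluorescence (ex 320, em 430) was read at 0 and 20 min at room temperature. Delta was normalized to 5.8 microM ADEP and DMSO/no-enzyme controls.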
ClpP inh valid: qHTS Assay for Activators of ClpP: Hit Validation of Inhibitors; shares compounds with ClpP mod; purified B. subtilis ClpP, FRET-FV substrate cleavage, 20 min; Potency, µM (top dose mostly 57.5 µM), for the others: top-dose activity change, negative = inhibition, hits mostly inhibitors; 470 tested, 40% active; AID 743245, 2014; note: potency is the fitted concentration of half-maximal effect; % is set by controls: 0 for no effect and ±100 for the full control effect; nearly all actives have a fitted effect of over 70% in size
Starred values were filed as active, the others as inactive; ? = inconclusive; . = no result shown. Unless noted, calls come from the whole dose curve; as a rule, active = well fitted inhibition curve with a large enough effect; inconclusive = small, poorly fitted or top-dose-only effect; inactive = flat fitted curve, though single readings scatter.

SMILES	DRD3 agonist	TDP1 cell CPT	IL1B secr inh	D3 antag	TDP1 cell noCPT	ClpP mod	ClpP inh valid
CCN1CCN(c2cc(C)c3cc(NC(=S)N(C)Cc4ccccc4)ccc3n2)CC1	-18.5	?	-20.4	-15.4	?	33.8%	16.5%
O=C(CNC(=O)c1ccccc1)N/N=C/c1ccc([N+](=O)[O-])s1	-2.9	?	?	-15.0	?	.	.
Cc1cccc(NS(=O)(=O)c2cccc(C(=O)NCC(c3ccco3)N3CCCCC3)c2)c1 (centres undefined)	-10.5	20.6µM*	-59.2*	-63.7*	23.1µM*	3.16µM*	-1.8%
Cc1cnc2ccccc2c1C	.	1.6%	.	.	-18.7%	0.1%	.
O=C(Cc1ccccc1)Nc1ccc(-c2nnc(-c3ccco3)o2)cc1	4.3	-20.0%	4.4	-6.9	-7.3%	8.91µM*	-20.5%
CN(Cc1ccccc1)S(=O)(=O)c1ccc(Cl)c(C(=O)N2CCC2)c1	3.2	?	0.0	19.3	?	-2.8%	.
CSc1ccc(CCNC(=O)c2cc(C)nc3c2c(C)nn3-c2ccccc2)cc1	-5.9	-13.6%	.	.	?	66.7%	17.2µM*
COc1cc(OC)c2c3c(c(C4CCCCC4)nc2c1)CCC3	17.4	?	51.4	80.0	?	4.3%	.
Cc1cccc(NC(=O)CCC(=O)N/N=C/c2cccnc2)c1	-1.9	2.8%	1.1	-28.2	11.3%	-2.8%	.
Cc1c2c(nc3c(C(=O)NC4CCCC4)cnn13)CCCC2	1.5	-7.0%	-6.1	-8.6	-22.6%	7.08µM*	21.7µM*
O=C(CSc1n[nH]c(-c2ccc(Br)cc2)n1)NC1CCCC1	0.3	?	27.7	24.2	?	-0.2%	.
COc1cc2c(cc1OC)C(c1ccccc1)N(S(C)(=O)=O)CC2 (centres undefined)	-1.9	-22.4%	-11.4	3.1	1.1%	-0.3%	.
COc1ccc(NC(=O)c2cnc3sc(N4CCOCC4)nn3c2=O)c(OC)c1	1.8	-14.6%	.	.	3.3%	0.7%	.
CCN(CC(=O)Nc1c(F)cccc1F)C(=O)c1ccc(C2SCCS2)cc1	4.5	?	13.3	0.3	?	73.6%	-0.5%
Cn1c(=O)c2c(-c3ccc(Cl)cc3)n(Cc3ccc(Cl)cc3)cc2n(C)c1=O	-4.4	?	.	.	?	10µM*	38.5µM*
Cn1c(SCc2ccccc2)nc(C(F)(F)F)cc1=O	-3.6	11.2%	-17.9	5.6	-10.4%	.	.
O=C(OCC(=O)N1CCCCC1)c1ccc2c(c1)C(=O)N(Cc1ccco1)C2=O	-2.7	-15.1%	5.0	-9.6	15.1%	-0.5%	.
CCNc1nc2c(c(=O)n(C)c(=O)n2C)n1CC(O)COc1ccccc1 (centres undefined)	-1.3	.	.	.	.	-2.7%	.
Cc1cccc(-c2cc3nc(C)cc(N4CC(C)CC(C)C4)n3n2)c1 (centres undefined)	2.2	16.4µM*	39.3	17.1	16.4µM*	0.794µM*	-4.8%
Cc1nn2c(NCC(C)C)c3c(nc2c1-c1ccccc1)CCC3	19.6	-28.5%	3.8	22.9	?	7.94µM*	4.85µM*
CCOC(=O)N1CCN(S(=O)(=O)c2ccc(C(=O)Nc3nc4ccccc4s3)cc2)CC1	7.2	?	-5.1	32.7	?	115.7%	?
COCCCNC(=O)c1c(N)n(-c2cccc(S(N)(=O)=O)c2)c2nc3ccccc3nc12	-8.3	?	-52.5*	25.8	?	8.91µM*	?
CSc1nsc(SCC(=O)Nc2ccc(Br)cn2)n1	-11.6	?	0.0	-2.5	-26.2%	68.1%	0.1%
CCOc1ccc(NC(=O)CN(C)C(=O)C2=COCCO2)cc1OCC	-11.1	-11.6%	6.2	-3.4	-2.7%	.	.
O=C(Nc1ccc(-c2cn3ccccc3n2)cc1)c1ccc(Cl)cc1	8.1	23.1µM*	21.0	-12.2	9.2µM*	76.1%	-14.3%
SMILES	DRD3 agonist	TDP1 cell CPT	IL1B secr inh	D3 antag	TDP1 cell noCPT	ClpP mod	ClpP inh valid
CC(C)Oc1ccccc1OCCN(C)C	-8.6	-14.3%	4.7	-16.6	-15.8%	0.6%	.
COc1cc(=O)n2c(c1C(=O)N(C)Cc1ccsc1)CCN(Cc1c(C)nn(C)c1Cl)CC2	.	5.2%	.	.	-5.3%	.	.
COc1ccc(CCN2CC(C(=O)N(C)CC(=O)Nc3cccc(F)c3)CC2=O)cc1OC (centres undefined)	4.8	-0.2%	28.5	13.0	-1.2%	1.6%	.
CCN1CCN(CCCNC(=O)Cn2nc(C)n3c(cc4cc(C)ccc43)c2=O)CC1	-14.9	-12.2%	.	.	-23.3%	?	?
Cc1ccccc1NC(=O)c1cc2sccc2n1Cc1ccc(F)cc1	-21.4	?	.	.	25.9µM*	149.9%	?
COc1ccc(Nc2cc(C(=O)NC3CCCC3)c3ccccc3n2)cc1	4.1	?	.	.	?	38.0%	-10.4%
COc1ccc(N2CCN(c3oc(/C=C/c4ccccc4OC)nc3C#N)CC2)cc1	-14.4	?	.	.	?	4.5%	.
CCCN(CC(=O)Nc1ccccc1C)C(=O)c1ccc(-c2ccc(C(C)=O)cc2)o1	-8.0	?	-0.5	-2.0	?	8.91µM*	19.3µM*
COc1ccc2nc(NC(=O)c3ccc(-n4nc(C)cc4C)cc3)sc2c1	1.1	-5.6%	-15.2	-25.0	-0.1%	-103.5%	27.3µM*
c1coc(CNc2ncnc3sc4c(c23)CCCCC4)c1	-6.1	?	-2.8	0.4	?	-0.6%	.
c1cncc(-c2nnc(-c3cccs3)o2)c1	2.2	-0.4%	12.1	-12.9	-0.5%	8.91µM*	19.3µM*
Cc1ccc(/C=C/c2nc3ccccc3n2S(=O)(=O)c2cccc(Cl)c2)cc1	-17.9	13µM*	.	.	10.3µM*	10µM*	?

Screens (PubChem)
